Test results from PubChem BioAssay (NCI).
Compounds without any hit were thinned out: in the full panel of roughly 83,000, 20% have a hit.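 Activity criterion: percent growth below 10, measured after cells in 96-well plates were exposed to a single compound concentration for 48 hours.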 A number with no mark means an inactive call. The source made the active and inactive calls.

Assays:
Assay in all cases: NCI-60 one-dose screen, 48 h (100 = growth as untreated, 0 = no growth, -100 = all killed)
Settings in all cases: 10 µM unless noted
HCT-15 colon = tested on: HCT-15 colon
HT29 colon = tested on: HT29 colon
SNB-75 CNS = tested on: SNB-75 CNS
SNB-19 CNS = tested on: SNB-19 CNS
U251 CNS = tested on: U251 CNS
PC-3 prostate = tested on: PC-3 prostate
SK-MEL-5 melanoma = tested on: SK-MEL-5 melanoma
UACC-62 melanoma = tested on: UACC-62 melanoma
LOX IMVI melanoma = tested on: LOX IMVI melanoma
SK-MEL-28 melanoma = tested on: SK-MEL-28 melanoma

SMILES	growth (HCT-15 colon)	growth (HT29 colon)	growth (SNB-75 CNS)	growth (SNB-19 CNS)	growth (U251 CNS)	growth (PC-3 prostate)	growth (SK-MEL-5 melanoma)	growth (UACC-62 melanoma)	growth (LOX IMVI melanoma)	growth (SK-MEL-28 melanoma)
CCN(CC)CCC(CNc1ccnc2cc(Cl)ccc12)c1ccc(O)cc1 (stereo not given)	109%	29.5%	85.7%	103%	81.3%	61.1%	91.9%	103%	50.4%	107%
CC(C)CC(NC(=O)OCC1c2ccccc2-c2ccccc21)C(=O)O (stereo not given)	105%	112%	90.3%	99.1%	97.6%	104%	101%	104%	103%	105%
COc1cc2c(cc1OCCCOc1cc3c(cc1OC)C(=O)N1CCC[C@H]1C=N3)C=CC(C)(C)O2	89.9%	99.7%	93.8%	85.9%	66.6%	78.9%	66.4%	81%	69.6%	33.2%
CC1(C)C2CCC(O)(C(=O)O)C1C2 (stereo not given)	114%	110%	83.4%	102%	113%	94.9%	107%	91%	110%	102%
CN=C1C=C/C(=N/N=c2/ccn(O)cc2C)C=C1C	97.2%	99.5%	84.4%	101%	102%	95.2%	97.8%	89%	95.4%	120%
Cc1c(C)c(C)c([N+](=O)[O-])c([N+](=O)[O-])c1C	94%	102%	111%	95.4%	101%	84%	99.3%	83.6%	95.9%	104%
COC(=O)c1cc(Cl)cc([N+](=O)[O-])c1O	109%	110%	97.2%	108%	112%	97.3%	106%	110%	114%	120%
CC1=C(C(=O)Nc2ccc(F)cc2)C(c2ccc(C)cc2)C2=C(CC(C)(C)CC2=O)N1 (stereo not given)	94%	100%	55.7%	92.5%	88.8%	75.3%	94.1%	86.4%	90%	97.1%
CC(C)OC(=O)c1ccc([N+](=O)[O-])cc1	107%	102%	111%	109%	106%	102%	106%	100%	98%	110%
CCCCN(CCCC)CCC(O)c1cc2ccc(C(F)(F)F)cc2c2cc(C(F)(F)F)ccc12 (stereo not given)	27.3%	8.42% (active)	60.9%	72.6%	45.2%	35.6%	38.9%	40.8%	-58.4% (active)	77.2%
CN(C)c1ccc(C(c2ccccc2)c2ccc(N(C)C)cc2)cc1	99.7%	90.4%	108%	96.9%	77.7%	90.7%	106%	98.3%	90%	107%
CC(=O)[C@@]1(O)[C@H](C)C[C@H]2[C@@H]3C=C(C)C4=Cc5c(cnn5-c5ccccc5)C[C@]4(C)[C@H]3[C@@H](O)C[C@@]21C	-27.9% (active)	-76.9% (active)	40.4%	70.2%	6.52% (active)	1.78% (active)	38.1%	1.84% (active)	4.75% (active)	43.6%
CC1=C(C(=O)Nc2ccc(F)cc2)C(c2ccccc2)C2=C(CC(C)(C)CC2=O)N1 (stereo not given)	77.8%	96.3%	65.8%	87.4%	69.8%	54.6%	38.2%	55.6%	79%	68%
O=C(/C=C/c1ccccc1)n1c(-c2ccccc2)nc2ccccc21	98.2%	110%	85.6%	94.7%	96.2%	95.6%	97.4%	103%	100%	108%
CC(=O)c1ccc(-n2c(-c3cc(-c4ccsc4)n[nH]3)n[nH]c2=S)cc1	96.5%	94.1%	91.2%	101%	102%	84.3%	101%	95.9%	99%	98.8%
CC(C)(C)CC(C)(C)NCc1cc(C(C)(C)C)cc(CNC(C)(C)CC(C)(C)C)c1O	56.8%	11.1%	60.8%	77.2%	49.7%	47.9%	36.8%	82.9%	45.6%	80.5%
COc1ccc(-c2cnc3ccnn3c2-c2cc(OC)c(OC)c(OC)c2)cc1	27.8%	8.99% (active)	5.62% (active)	56.4%	37.7%	29.9%	13.6%	42.3%	42.5%	71.1%
CCOC(=O)c1sc2nc(-c3cc4ccccc4o3)cc(-c3ccc(Cl)cc3)c2c1N	101%	105%	74.7%	101%	95.8%	77%	110%	66.8%	91.6%	108%
Cc1ccccc1CNc1ncnc2[nH]ncc12	108%	103%	94.8%	95.5%	99.8%	311%	106%	97.8%	95%	136%
Clc1ncnc2scc(C3COc4ccccc4O3)c12 (stereo not given)	79.8%	103%	65.2%	100%	90.4%	98.8%	90.4%	98.2%	41%	83.8%
Nc1ncnc2c1N=C(c1ccc(F)cc1)CC(c1sc(Cl)nc1Cl)N2 (stereo not given)	102%	92.2%	74%	92.9%	84.7%	79.5%	92%	94.5%	93%	102%
COc1ccc(-c2nc(-c3ccccc3OCc3ccccc3OC)nc(C)c2C(C)=O)cc1	78.9%	56.9%	83.8%	93.7%	90.2%	56.8%	91.3%	54.7%	98.7%	101%
O=C1C2=C(C(=O)c3c(O)ccc(O)c31)N(c1ccc(N3CCOCC3)nc1)Cc1ccccc1O2	-77.4% (active)	-47.7% (active)	-19.8% (active)	12.2%	0.735% (active)	1.08% (active)	-75% (active)	-66.7% (active)	-66.8% (active)	-77% (active)
C#CC[C@@H]1C[C@]2(C)[C@H]3CC[C@@H]4[C@H]5C(C(=C)C)CC[C@]5(C(=O)NCCCCN)CC[C@@]4(C)[C@]3(C)CC[C@H]2C(C)(C)[C@H]1OC(C)=O (stereo not given in full)	-66.1% (active)	-61.3% (active)	-97.3% (active)	-56.7% (active)	-86.6% (active)	6.29% (active)	89.9%	-36.1% (active)	-83.4% (active)	67.9%
NCCCOc1cc2ccccc2cc1C(=O)NCCCOc1cc2ccccc2cc1C(=O)Nc1ccc(Cl)cc1O	-55.3% (active)	-90.7% (active)	-68.2% (active)	-65.9% (active)	-86.1% (active)	-86.1% (active)	-70% (active)	-88.6% (active)	-89.6% (active)	-89.2% (active)
CCOc1ccc([C@@H]2[C@@H](Oc3ccccc3)C(=O)N2c2cc(OC)c(OC)c(OC)c2)cc1	10.8%	5.82% (active)	65.6%	35.4%	21.7%	25.6%	-18.7% (active)	26%	26.7%	64.8%
